# Measured values as given in the supplement of paper PMC6411743.
# ± gives the standard deviation of the averaged measurements. The full data set covers some 6,500 targets. This sample favours those with the largest changes.
# Compound: Nc1ncnc2c1ncn2[C@@H]1O[C@H](COP(=O)(O)OP(=O)(O)OP(=O)(O)O)[C@@H](O)[C@H]1O [adenosine triphosphate]
# Test: NP40-soluble protein abundance relative to vehicle (solubility fold change) (ratio); higher = more soluble protein in presence of ATP
# In short: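 Crude Jurkat lysate, prepared by Dounce homogenisation, was exposed to eight concentrations from 0.1 to 10 mM for 10 min at room temperature and then 3 min at 37 °C. Solubilisation used 0.8% NP40 with benzonase for 60 min at 4 °C, followed by ultracentrifugation and TMT labelling of the supernatant for LC-MS/MS. After vsn normalisation of intensities, each value is the fold change against the detergent-processed vehicle within each replicate, across three independent experiments.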
# UniProt Q14498, sequence (Q14498 whole entry): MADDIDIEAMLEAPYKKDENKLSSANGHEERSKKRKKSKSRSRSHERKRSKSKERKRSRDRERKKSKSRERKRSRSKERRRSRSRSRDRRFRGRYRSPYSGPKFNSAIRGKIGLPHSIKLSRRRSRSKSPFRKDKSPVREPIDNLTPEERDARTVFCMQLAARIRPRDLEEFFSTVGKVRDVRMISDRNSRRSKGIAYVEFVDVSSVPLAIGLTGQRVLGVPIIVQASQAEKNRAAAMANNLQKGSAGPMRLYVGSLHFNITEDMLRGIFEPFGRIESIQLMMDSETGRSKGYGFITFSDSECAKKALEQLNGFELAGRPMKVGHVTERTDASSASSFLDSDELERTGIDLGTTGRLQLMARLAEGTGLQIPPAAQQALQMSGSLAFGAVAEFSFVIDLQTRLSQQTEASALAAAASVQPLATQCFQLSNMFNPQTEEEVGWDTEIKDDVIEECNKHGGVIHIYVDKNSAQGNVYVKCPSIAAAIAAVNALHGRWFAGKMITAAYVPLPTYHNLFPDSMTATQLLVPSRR
# UniProt Q16630, sequence (Q16630 whole entry): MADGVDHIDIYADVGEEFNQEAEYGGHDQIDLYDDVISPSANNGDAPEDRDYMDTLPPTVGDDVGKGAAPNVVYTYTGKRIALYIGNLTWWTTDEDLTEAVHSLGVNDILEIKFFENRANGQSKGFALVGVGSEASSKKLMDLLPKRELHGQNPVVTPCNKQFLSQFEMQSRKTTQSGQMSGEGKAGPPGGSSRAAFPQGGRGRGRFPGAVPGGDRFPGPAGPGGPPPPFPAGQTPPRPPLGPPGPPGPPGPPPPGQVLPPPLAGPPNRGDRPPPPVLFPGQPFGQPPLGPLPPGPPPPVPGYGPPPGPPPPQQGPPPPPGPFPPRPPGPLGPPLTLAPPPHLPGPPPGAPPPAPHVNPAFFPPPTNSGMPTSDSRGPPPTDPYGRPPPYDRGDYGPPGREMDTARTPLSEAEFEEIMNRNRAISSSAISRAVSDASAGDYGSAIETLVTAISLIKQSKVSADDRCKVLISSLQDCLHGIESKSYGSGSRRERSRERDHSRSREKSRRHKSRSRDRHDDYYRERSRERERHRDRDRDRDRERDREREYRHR
# UniProt Q8TEB1, sequence (Q8TEB1 whole entry): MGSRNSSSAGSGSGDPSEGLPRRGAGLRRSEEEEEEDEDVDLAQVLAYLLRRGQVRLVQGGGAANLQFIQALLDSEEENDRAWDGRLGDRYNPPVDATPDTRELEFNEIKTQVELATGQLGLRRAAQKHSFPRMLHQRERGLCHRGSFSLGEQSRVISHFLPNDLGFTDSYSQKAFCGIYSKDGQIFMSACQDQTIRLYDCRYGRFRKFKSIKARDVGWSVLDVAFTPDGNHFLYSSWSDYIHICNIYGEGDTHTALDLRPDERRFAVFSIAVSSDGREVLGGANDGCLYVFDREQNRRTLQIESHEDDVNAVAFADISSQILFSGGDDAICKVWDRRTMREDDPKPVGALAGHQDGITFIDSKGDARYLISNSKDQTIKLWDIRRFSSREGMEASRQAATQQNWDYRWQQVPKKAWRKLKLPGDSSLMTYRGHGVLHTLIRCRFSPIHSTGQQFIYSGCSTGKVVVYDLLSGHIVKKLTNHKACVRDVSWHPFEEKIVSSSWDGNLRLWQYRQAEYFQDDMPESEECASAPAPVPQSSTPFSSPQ
# UniProt Q6Y7W6, sequence (Q6Y7W6 whole entry): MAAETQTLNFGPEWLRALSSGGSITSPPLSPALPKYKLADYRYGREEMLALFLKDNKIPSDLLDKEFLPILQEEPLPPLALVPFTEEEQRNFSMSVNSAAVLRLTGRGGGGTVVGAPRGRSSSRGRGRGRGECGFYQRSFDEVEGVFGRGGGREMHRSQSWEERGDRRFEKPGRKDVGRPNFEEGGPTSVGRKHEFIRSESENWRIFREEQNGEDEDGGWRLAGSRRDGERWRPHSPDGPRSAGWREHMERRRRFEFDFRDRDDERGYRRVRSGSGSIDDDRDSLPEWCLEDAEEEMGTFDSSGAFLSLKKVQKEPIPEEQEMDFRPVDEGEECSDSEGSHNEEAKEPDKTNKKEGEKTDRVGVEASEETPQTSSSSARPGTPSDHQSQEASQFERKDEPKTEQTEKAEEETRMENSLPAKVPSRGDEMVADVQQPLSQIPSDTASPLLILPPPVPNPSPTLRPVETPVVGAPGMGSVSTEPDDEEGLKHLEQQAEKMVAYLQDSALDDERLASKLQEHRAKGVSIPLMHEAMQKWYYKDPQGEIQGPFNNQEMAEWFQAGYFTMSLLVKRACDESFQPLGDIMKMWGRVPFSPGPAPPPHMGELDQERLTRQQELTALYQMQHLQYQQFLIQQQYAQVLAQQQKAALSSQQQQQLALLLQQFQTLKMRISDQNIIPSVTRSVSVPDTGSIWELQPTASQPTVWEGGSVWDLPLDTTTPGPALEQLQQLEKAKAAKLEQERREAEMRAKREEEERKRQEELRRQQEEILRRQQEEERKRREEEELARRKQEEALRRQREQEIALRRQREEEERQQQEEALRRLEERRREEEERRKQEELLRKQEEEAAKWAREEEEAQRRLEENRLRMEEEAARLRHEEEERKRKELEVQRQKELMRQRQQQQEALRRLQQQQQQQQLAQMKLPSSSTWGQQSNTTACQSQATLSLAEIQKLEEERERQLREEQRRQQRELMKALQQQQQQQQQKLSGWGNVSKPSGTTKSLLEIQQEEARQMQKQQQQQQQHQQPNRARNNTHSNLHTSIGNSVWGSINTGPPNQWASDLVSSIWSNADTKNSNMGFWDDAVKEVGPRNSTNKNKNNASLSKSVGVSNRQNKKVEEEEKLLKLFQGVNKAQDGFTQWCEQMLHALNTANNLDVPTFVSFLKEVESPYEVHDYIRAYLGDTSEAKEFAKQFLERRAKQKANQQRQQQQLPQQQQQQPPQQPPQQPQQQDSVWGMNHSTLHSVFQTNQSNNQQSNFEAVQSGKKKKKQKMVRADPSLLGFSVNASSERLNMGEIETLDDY
# UniProt Q7Z7K6, sequence (Q7Z7K6 whole entry): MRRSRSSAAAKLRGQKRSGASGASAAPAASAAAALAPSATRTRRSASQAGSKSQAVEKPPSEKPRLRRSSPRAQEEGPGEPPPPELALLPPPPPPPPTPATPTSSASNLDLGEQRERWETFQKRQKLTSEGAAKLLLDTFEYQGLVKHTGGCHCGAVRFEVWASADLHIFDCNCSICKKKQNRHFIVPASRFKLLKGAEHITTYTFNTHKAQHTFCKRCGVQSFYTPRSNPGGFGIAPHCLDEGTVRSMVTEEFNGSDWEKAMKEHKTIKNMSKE
# UniProt Q13057, sequence (Q13057 whole entry): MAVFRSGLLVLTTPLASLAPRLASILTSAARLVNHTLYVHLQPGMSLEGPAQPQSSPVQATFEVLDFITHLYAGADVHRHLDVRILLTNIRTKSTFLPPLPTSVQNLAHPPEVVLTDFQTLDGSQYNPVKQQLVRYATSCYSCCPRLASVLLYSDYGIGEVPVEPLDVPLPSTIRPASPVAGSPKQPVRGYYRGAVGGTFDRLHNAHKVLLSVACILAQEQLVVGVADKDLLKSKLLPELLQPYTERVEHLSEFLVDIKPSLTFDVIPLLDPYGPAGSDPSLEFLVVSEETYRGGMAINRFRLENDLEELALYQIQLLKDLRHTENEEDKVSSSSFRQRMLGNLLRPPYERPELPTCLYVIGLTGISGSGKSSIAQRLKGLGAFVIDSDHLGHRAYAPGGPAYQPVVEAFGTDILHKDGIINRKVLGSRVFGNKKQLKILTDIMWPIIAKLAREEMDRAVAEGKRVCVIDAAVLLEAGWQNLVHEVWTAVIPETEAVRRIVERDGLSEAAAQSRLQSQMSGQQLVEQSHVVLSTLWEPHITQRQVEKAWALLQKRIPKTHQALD
# UniProt Q15276, sequence (Q15276 whole entry): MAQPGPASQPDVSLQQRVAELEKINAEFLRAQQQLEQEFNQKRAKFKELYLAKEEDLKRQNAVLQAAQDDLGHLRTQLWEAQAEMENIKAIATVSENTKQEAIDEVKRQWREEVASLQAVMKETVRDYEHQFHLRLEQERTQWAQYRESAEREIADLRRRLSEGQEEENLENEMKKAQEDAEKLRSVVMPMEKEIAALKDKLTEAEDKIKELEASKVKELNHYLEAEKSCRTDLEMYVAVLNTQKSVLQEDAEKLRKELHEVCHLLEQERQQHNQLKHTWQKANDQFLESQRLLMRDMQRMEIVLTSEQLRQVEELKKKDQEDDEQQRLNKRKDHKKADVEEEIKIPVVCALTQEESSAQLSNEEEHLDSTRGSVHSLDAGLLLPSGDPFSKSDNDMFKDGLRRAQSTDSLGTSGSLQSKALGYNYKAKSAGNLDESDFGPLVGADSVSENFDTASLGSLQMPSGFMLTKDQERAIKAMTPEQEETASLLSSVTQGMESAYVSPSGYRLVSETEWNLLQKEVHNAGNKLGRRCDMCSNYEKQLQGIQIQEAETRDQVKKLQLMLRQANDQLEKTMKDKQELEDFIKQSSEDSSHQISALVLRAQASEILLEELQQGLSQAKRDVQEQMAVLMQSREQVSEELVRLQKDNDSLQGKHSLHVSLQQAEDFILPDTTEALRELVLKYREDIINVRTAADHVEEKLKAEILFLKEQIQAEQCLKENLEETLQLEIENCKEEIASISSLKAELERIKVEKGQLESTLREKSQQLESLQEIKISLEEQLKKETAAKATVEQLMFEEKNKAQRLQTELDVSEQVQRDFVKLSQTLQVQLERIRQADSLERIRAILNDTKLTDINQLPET
# UniProt Q8WUY8, sequence (Q8WUY8 whole entry, one chain of several): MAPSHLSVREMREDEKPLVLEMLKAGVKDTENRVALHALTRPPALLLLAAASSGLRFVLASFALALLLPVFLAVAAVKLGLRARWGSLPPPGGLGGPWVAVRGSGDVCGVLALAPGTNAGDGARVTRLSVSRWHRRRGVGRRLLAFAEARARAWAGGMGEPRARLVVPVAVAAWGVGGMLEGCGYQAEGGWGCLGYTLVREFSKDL
# UniProt Q14061, sequence (Q14061 whole entry): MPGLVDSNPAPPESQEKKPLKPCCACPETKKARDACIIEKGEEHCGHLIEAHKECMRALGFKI
Target,NP40-soluble protein abundance (concentration: 1mM),NP40-soluble protein abundance (concentration: 2mM),NP40-soluble protein abundance (concentration: 4mM),NP40-soluble protein abundance (concentration: 6mM),NP40-soluble protein abundance (concentration: 8mM),NP40-soluble protein abundance (concentration: 10mM)
UniProt Q8WU79|A0A087WV97|Q8WU79-2|Q8WU79-3,0.891 ± 0.067,0.924 ± 0.024,0.869 ± 0.011,0.975 ± 0.047,0.839 ± 0.017,0.872 ± 0.032
YRDC (UniProt Q86U90),0.928 ± 0.045,0.959 ± 0.05,0.93 ± 0.028,0.885 ± 0.043,0.896 ± 0.01,0.932 ± 0.017
UniProt Q8N3X1|Q8N3X1-2,1.01 ± 0.026,1.11 ± 0.013,1.29 ± 0.042,1.57 ± 0.027,1.72 ± 0.08,1.9 ± 0.082
UniProt Q8IUD2|X6RLX0,0.979 ± 0.037,0.985 ± 0.025,0.997 ± 0.025,1.01 ± 0.014,0.988 ± 0.027,0.997 ± 0.025
UniProt Q7Z5G4|Q7Z5G4-3,0.928 ± 0.02,0.914 ± 0.015,0.902 ± 0.019,0.885 ± 0.046,0.878 ± 0.014,0.897 ± 0.032
UniProt Q53HC0|Q53HC0-2,0.993 ± 0.083,0.918 ± 0.031,0.939 ± 0.082,0.993 ± 0.21,0.966 ± 0.092,0.922 ± 0.084
PIGO (UniProt Q8TEQ8),0.991 ± 0.035,1 ± 0.062,0.996 ± 0.02,0.979 ± 0.073,0.983 ± 0.051,1.01 ± 0.039
UniProt Q8TEB1|Q8TEB1-2,0.948 ± 0.093,0.977 ± 0.06,0.961 ± 0.079,0.956 ± 0.054,0.942 ± 0.066,0.918 ± 0.078
UniProt Q8TDY2|Q8TDY2-2,1.04 ± 0.056,1.02 ± 0.044,1.03 ± 0.038,1.04 ± 0.042,1.01 ± 0.041,1.04 ± 0.038
KRR1 (UniProt Q13601),1.12 ± 0.012,1.16 ± 0.043,1.23 ± 0.066,1.27 ± 0.047,1.29 ± 0.026,1.42 ± 0.033
PPIG (UniProt Q13427),1.61 ± 0.22,1.69 ± 0.27,1.78 ± 0.32,1.99 ± 0.49,1.85 ± 0.43,1.95 ± 0.46
UniProt Q16630|Q16630-2,2.36 ± 0.24,2.68 ± 0.27,2.89 ± 0.3,3.09 ± 0.32,3.03 ± 0.2,3.05 ± 0.28
UniProt Q13409|Q13409-2|Q13409-3|Q13409-7|Q13409-5,0.957 ± 0.063,0.957 ± 0.037,0.953 ± 0.059,0.994 ± 0.18,0.975 ± 0.089,0.973 ± 0.074
UniProt Q0VDD8-4,0.837 ± 0.098,0.884 ± 0.028,0.9026 ± 0.0016,0.9241 ± 0.0037,0.956 ± 0.13,1.06 ± 0.059
FAM117B (UniProt Q6P1L5),0.945 ± 0.048,0.984 ± 0.061,0.97 ± 0.039,0.978 ± 0.042,0.952 ± 0.069,0.946 ± 0.032
CUL4A (UniProt Q13619),0.99 ± 0.13,0.955 ± 0.08,0.918 ± 0.08,0.89 ± 0.098,0.963 ± 0.047,0.94 ± 0.047
UniProt Q8NC60,0.967 ± 0.17,0.876 ± 0.13,0.889 ± 0.13,0.876 ± 0.2,0.945 ± 0.15,0.942 ± 0.14
UniProt Q7Z7K6|Q7Z7K6-3,1.08 ± 0.058,1.14 ± 0.19,1.33 ± 0.14,1.47 ± 0.24,1.56 ± 0.23,2.03 ± 0.28
UniProt Q86UY6,1.39 ± 0.18,1.46 ± 0.14,1.56 ± 0.21,1.66 ± 0.26,1.69 ± 0.21,1.69 ± 0.15
Q5QPA5|Q9NVS2|Q9NVS2-2 (UniProt Q9NVS2),1.07 ± 0.12,0.926 ± 0.14,0.879 ± 0.17,0.946 ± 0.39,0.887 ± 0.24,0.818 ± 0.2
UniProt Q6KCM7-2|Q6KCM7-3|Q6KCM7|Q6KCM7-4|Q6KCM7-5,0.871 ± 0.048,0.884 ± 0.061,0.831 ± 0.012,0.758 ± 0.085,0.868 ± 0.039,0.894 ± 0.026
UniProt Q14643|Q14643-2|Q14643-5,1.05 ± 0.071,0.999 ± 0.065,1 ± 0.041,0.961 ± 0.07,1.02 ± 0.027,0.995 ± 0.045
UniProt Q14289|Q14289-2|H0YB74,1.03 ± 0.04,1.04 ± 0.042,1.02 ± 0.04,0.981 ± 0.06,1.01 ± 0.04,1 ± 0.064
UniProt Q86U06|Q86U06-2|Q86U06-4|Q86U06-5|G3XAP0,1.5 ± 0.41,1.53 ± 0.31,1.48 ± 0.33,1.76 ± 0.46,1.56 ± 0.41,1.46 ± 0.49

Target,NP40-soluble protein abundance (concentration: 1mM),NP40-soluble protein abundance (concentration: 2mM),NP40-soluble protein abundance (concentration: 4mM),NP40-soluble protein abundance (concentration: 6mM),NP40-soluble protein abundance (concentration: 8mM),NP40-soluble protein abundance (concentration: 10mM)
UniProt Q2KHT3|Q2KHT3-2,1.04 ± 0.045,0.967 ± 0.1,0.963 ± 0.11,0.999 ± 0.093,1.04 ± 0.15,1.02 ± 0.17
UniProt Q8NEJ9|Q8NEJ9-2,1.11 ± 0.12,1.13 ± 0.16,1.24 ± 0.064,1.29 ± 0.14,1.32 ± 0.058,1.34 ± 0.19
UniProt Q8WUY8|M0R1E3,1.02 ± 0.085,1.049 ± 0.0036,1.13 ± 0.032,0.966 ± 0.052,1.03 ± 0.067,1.08 ± 0.013
UniProt Q13795|Q13795-3,0.95 ± 0.024,0.961 ± 0.015,0.932 ± 0.025,0.962 ± 0.046,0.9416 ± 0.0073,0.945 ± 0.039
UniProt Q14498|Q14498-2,1.59 ± 0.14,1.72 ± 0.12,1.84 ± 0.12,1.93 ± 0.13,1.98 ± 0.15,2.02 ± 0.2
UniProt Q13057|Q13057-2,1.01 ± 0.061,1.02 ± 0.072,1.02 ± 0.086,0.962 ± 0.094,1.04 ± 0.095,1.02 ± 0.075
UniProt Q14155-1,1 ± 0.011,0.9849 ± 0.0056,0.97 ± 0.013,1.02 ± 0.05,0.976 ± 0.024,0.962 ± 0.034
UniProt Q5JUR7,1 ± 0.077,1.07 ± 0.12,1.04 ± 0.029,1.02 ± 0.13,1.05 ± 0.087,1.06 ± 0.062
RABEP1 (UniProt Q15276),0.942 ± 0.049,0.944 ± 0.032,0.928 ± 0.021,0.995 ± 0.054,0.895 ± 0.016,0.9135 ± 0.0042
TBL3 (UniProt Q12788),1.15 ± 0.06,1.3 ± 0.04,1.58 ± 0.036,1.59 ± 0.11,1.89 ± 0.1,2.01 ± 0.089
UniProt Q8NCU8-2,0.876 ± 0.17,0.822 ± 0.086,0.826 ± 0.14,0.769 ± 0.068,0.883 ± 0.12,0.752 ± 0.038
UniProt Q8N137|Q8N137-2|Q8N137-3|Q8N137-4|Q8N137-5,0.92 ± 0.024,1.032 ± 0.006,1.15 ± 0.056,0.983 ± 0.054,0.945 ± 0.026,0.947 ± 0.2
UniProt Q08170,1.58 ± 0.12,1.68 ± 0.08,1.66 ± 0.095,1.81 ± 0.058,1.68 ± 0.052,1.64 ± 0.073
SF3B3 (UniProt Q15393),1.12 ± 0.072,1.11 ± 0.052,1.15 ± 0.072,1.1 ± 0.032,1.188 ± 0.0092,1.19 ± 0.037
TYSND1 (UniProt Q2T9J0),0.977 ± 0.047,0.983 ± 0.058,0.995 ± 0.042,0.947 ± 0.013,0.974 ± 0.032,0.96 ± 0.076
UniProt Q70Z53,0.931 ± 0.015,0.927 ± 0.028,0.919 ± 0.011,0.922 ± 0.066,0.933 ± 0.058,0.936 ± 0.013
UBE2V2 (UniProt Q15819),0.932 ± 0.018,0.904 ± 0.027,0.9 ± 0.045,0.922 ± 0.032,0.885 ± 0.035,0.853 ± 0.028
PDCD11 (UniProt Q14690),1.09 ± 0.092,1.14 ± 0.056,1.29 ± 0.062,1.5 ± 0.13,1.75 ± 0.073,2.06 ± 0.15
UniProt Q8IZ81|D6RBS5,1.01 ± 0.11,0.966 ± 0.089,0.958 ± 0.094,0.916 ± 0.12,0.967 ± 0.045,0.958 ± 0.057
UniProt Q13761|Q13761-2,1.07 ± 0.2,1.18 ± 0.35,1.18 ± 0.3,1.19 ± 0.31,1.13 ± 0.23,1.18 ± 0.13
UniProt Q8NB78,1.11 ± 0.064,1.09 ± 0.025,1.11 ± 0.08,0.998 ± 0.08,1.11 ± 0.035,1.09 ± 0.025
UniProt Q6Y7W6|Q6Y7W6-4|Q6Y7W6-5,1.05 ± 0.076,1.08 ± 0.05,1.1 ± 0.051,1.18 ± 0.068,1.12 ± 0.029,1.16 ± 0.045
KIF18A (UniProt Q8NI77),1.09 ± 0.11,0.996 ± 0.2,1.09 ± 0.035,1.06 ± 0.013,1.09 ± 0.18,1.18 ± 0.16
COX17 (UniProt Q14061),0.938 ± 0.1,0.895 ± 0.074,0.92 ± 0.1,0.963 ± 0.033,0.859 ± 0.056,0.847 ± 0.023
